Our source for the growth values is PubChem BioAssay (NCI).

Compounds without any hit were thinned out: in the full panel of roughly 83,000, 20% have a hit.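 Cell lines were cultured in 96-well plates, exposed to a single compound concentration, and assessed for percent growth 48 hours later.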 A number with no mark means an inactive call. Activity calls are given as the source filed them. The calls were made as follows: active = growth percent below 10; inactive = the rest.

Test systems include HCT-15 colon; HT29 colon; SNB-75 CNS; SNB-19 CNS; U251 CNS; SK-MEL-5 melanoma; UACC-62 melanoma; LOX IMVI melanoma; SK-MEL-28 melanoma; PC-3 prostate.
Holding throughout (assay): NCI-60 one-dose screen, 48 h (100 = growth as untreated, 0 = no growth, -100 = all killed)
What all share (details): 10 µM unless noted

For the molecule `CN1C(=O)C(=Cc2cn(Cc3ccccc3)c3ccccc23)C(=O)N(C)C1=O`, the growth is 93% in the experiment on HCT-15 colon; 89.5% with HT29 colon; 60.1% in the experiment on SNB-75 CNS; 90% in the experiment with SNB-19 CNS; 82.8% in the experiment on U251 CNS; 63.4% in the experiment on SK-MEL-5 melanoma. Moreover, the growth was 34% in the experiment on UACC-62 melanoma, 82.6% in the experiment on LOX IMVI melanoma and 99.3% in the experiment with SK-MEL-28 melanoma.

As to `COC(=O)CC12CC(NC(=O)c3csc([C@@H](C[C@H](C(C)C)N(C)C(=O)[C@@H](NC(=O)[C@H]4CCCCN4C)C(C)C)OC(C)=O)n3)(C1)C2`, the growth was 11.8% with HCT-15 colon; 5.49% (active) in the experiment on HT29 colon; 59% in the experiment on SNB-75 CNS; 37.8% in the experiment on SNB-19 CNS; 30.2% in the experiment with PC-3 prostate; -30.2% (active) in the experiment with SK-MEL-5 melanoma. Moreover, the growth with UACC-62 melanoma was 49.7%; with LOX IMVI melanoma, 23.3%; in the experiment with SK-MEL-28 melanoma, 59.4%.

As to `C/C(Cc1ccc(Cl)cc1)=C(\c1ccc(OCCN2CCOCC2)cc1)c1ccc(OC(=O)Cc2ccccc2)cc1`, the growth was 91.1% in the experiment on HCT-15 colon; 79.5% in the experiment on HT29 colon; 89.6% in the experiment on SNB-75 CNS; 101% in the experiment with SNB-19 CNS; 97.4% in the experiment on U251 CNS; 95.6% in the experiment with SK-MEL-5 melanoma. The growth was 84.5% in the experiment on UACC-62 melanoma, 97% with LOX IMVI melanoma and 99.7% in the experiment with SK-MEL-28 melanoma.

On to `COc1cc(NC(C)CCCNC2CN3CCC2CC3)c2ncccc2c1` (configuration not stated), for which the growth in the experiment with HCT-15 colon was 65.8%; with HT29 colon it was 27%; in the experiment with SNB-75 CNS, 78.1%; in the experiment with SNB-19 CNS it was 86.5%; with U251 CNS, 77.7%; in the experiment with SK-MEL-5 melanoma it was 70%. Further, the growth in the experiment with UACC-62 melanoma is 38%; in the experiment on LOX IMVI melanoma, 76.1%; in the experiment on SK-MEL-28 melanoma, 95.3%.

In the case of `Nc1ccc(OCCNS(=O)(=O)c2cccc(S(=O)(=O)F)c2)c(Cl)c1`, the growth was 93.4% with HCT-15 colon; 106% with HT29 colon; 50.5% in the experiment on SNB-75 CNS; 96.6% in the experiment with SNB-19 CNS; 97.6% in the experiment with PC-3 prostate; 97.1% in the experiment with SK-MEL-5 melanoma. The growth is 93.2% with UACC-62 melanoma, 94.2% in the experiment on LOX IMVI melanoma and 88.8% in the experiment on SK-MEL-28 melanoma.

Consider `C[Se]C(=O)c1ccccc1OC(C)=O`, for which the growth in the experiment with HCT-15 colon is 81%; in the experiment on HT29 colon, 11.1%; in the experiment on SNB-75 CNS, -42.4% (active); in the experiment on SNB-19 CNS, 46.6%; with U251 CNS it was 46%; with SK-MEL-5 melanoma it was 79.3%. The values for the growth in the experiment on UACC-62 melanoma, with LOX IMVI melanoma and with SK-MEL-28 melanoma were 58.2%, 45.3% and 46.1%, respectively.

For `CNC(=O)Oc1ccc(N(C)C)cc1C(C)C`, the growth with HCT-15 colon was 102%; with HT29 colon, 98.2%; in the experiment on SNB-75 CNS, 66.5%; in the experiment on SNB-19 CNS, 101%; with U251 CNS, 101%; with SK-MEL-5 melanoma it was 99.4%. The growth with UACC-62 melanoma is 102%; in the experiment with LOX IMVI melanoma it was 105%; in the experiment on SK-MEL-28 melanoma, 101%.

As for `Cc1c2cc(Cl)c3ccccc3c2c[n+]2ccccc12`, the growth is 103% in the experiment with HCT-15 colon; 88.9% with HT29 colon; -15.7% (active) in the experiment on SNB-75 CNS; -26.3% (active) in the experiment with SNB-19 CNS; 0.443% (active) in the experiment with U251 CNS; -43.5% (active) with SK-MEL-5 melanoma. The results for the growth in the experiment with UACC-62 melanoma, with LOX IMVI melanoma and in the experiment with SK-MEL-28 melanoma were 29.1%, 84.6% and -27.2% (active), respectively.

On to `O=C(CC1(O)C(=O)N(Cc2ccccc2)c2ccc(Br)cc21)c1ccc(C(=O)NCC2CCC3(CC2)OOC2(CCCCC2)OO3)cc1` (configuration not stated), for which the growth in the experiment with HCT-15 colon was 2.73% (active); in the experiment with HT29 colon, -65.5% (active); in the experiment on SNB-75 CNS, 15%; with SNB-19 CNS, 56.1%; in the experiment with U251 CNS, -85.4% (active); in the experiment on UACC-62 melanoma, 80.7%. In addition, the growth in the experiment on LOX IMVI melanoma was -79.7% (active); in the experiment on SK-MEL-28 melanoma, 77.4%.

In the case of `NC(=Nc1ccccc1)N[N+](=O)[O-]`, the growth in the experiment on HCT-15 colon was 105%; with HT29 colon it was 100%; in the experiment on SNB-75 CNS, 87.5%; in the experiment with SNB-19 CNS it was 96.9%; in the experiment on U251 CNS, 111%; in the experiment with SK-MEL-5 melanoma, 103%. Moreover, the growth in the experiment with UACC-62 melanoma was 94%; in the experiment with LOX IMVI melanoma it was 103%; with SK-MEL-28 melanoma, 105%.

On to `O=C(O)c1ccc([S-])cc1.[Au+].c1ccc(CN2[CH-]N(Cc3ccccc3)C(c3ccccc3)=C2c2ccccc2)cc1`, for which the growth in the experiment with HCT-15 colon was -89.3% (active); in the experiment with HT29 colon it was -24.7% (active); with SNB-75 CNS, -9.88% (active); in the experiment on SNB-19 CNS, -66.8% (active); in the experiment on U251 CNS, -82.5% (active); with SK-MEL-5 melanoma, -92.9% (active). Besides, the growth was -51.6% (active) in the experiment on UACC-62 melanoma, -78.9% (active) in the experiment with LOX IMVI melanoma and -20.2% (active) in the experiment on SK-MEL-28 melanoma.

With `CCCCCCCC[N+](C)(CCCCCCCC)CCCCCCCC`, the growth is -75% (active) in the experiment on HCT-15 colon; -100% (active) with HT29 colon; -100% (active) in the experiment on SNB-75 CNS; -89.6% (active) with SNB-19 CNS; -75% (active) in the experiment with U251 CNS; -100% (active) with SK-MEL-5 melanoma. Also, the growth with UACC-62 melanoma is -94.5% (active); in the experiment with LOX IMVI melanoma it was -74.7% (active); with SK-MEL-28 melanoma, -100% (active).

Consider `Oc1c(O)c(Cl)c(Cl)c(Cl)c1Cl`, for which the growth with HCT-15 colon was 26.3%; in the experiment on HT29 colon, 62.7%; with SNB-75 CNS it was 36.7%; in the experiment with SNB-19 CNS, 29.7%; in the experiment with U251 CNS it was 38.9%; with SK-MEL-5 melanoma, 22.5%. Besides, the growth in the experiment with UACC-62 melanoma is 3.58% (active); with LOX IMVI melanoma, 24.4%; with SK-MEL-28 melanoma, 51.4%.

With `CCCCCCCCCCCCCCCCCC1OC[C@H](COC(=O)O[C@@H](C(=O)O[C@H]2C[C@@]3(O)[C@@H](OC(=O)c4ccccc4)[C@@H]4[C@]5(OC(C)=O)CO[C@@H]5C[C@H](O)[C@@]4(C)C(=O)[C@H](OC(C)=O)C(=C2C)C3(C)C)[C@@H](NC(=O)c2ccccc2)c2ccccc2)O1` (some centres not stated), the growth was 96.8% in the experiment on HCT-15 colon; 15.7% in the experiment with HT29 colon; 59.1% with SNB-75 CNS; 49.6% with SNB-19 CNS; 46.6% with U251 CNS; 75.6% in the experiment on SK-MEL-5 melanoma. In addition, the growth was 46.8% in the experiment on UACC-62 melanoma and 55.9% with SK-MEL-28 melanoma.

As for `COc1cccc2c1c(C(=O)c1ccco1)cn2Cc1ccc(F)cc1`, the growth with HCT-15 colon is 103%; in the experiment on HT29 colon, 118%; with SNB-75 CNS, 121%; in the experiment on SNB-19 CNS it was 119%; in the experiment on U251 CNS, 112%; in the experiment on SK-MEL-5 melanoma, 96.3%. For the same molecule, the results for the growth in the experiment with UACC-62 melanoma, in the experiment with LOX IMVI melanoma and with SK-MEL-28 melanoma were 78.3%, 109% and 123%, respectively.

As for `C[C@@H]1C[C@@]2(C)[C@@H](CC[C@@H]3[C@@H]2CC[C@]2(C)C(=O)CC[C@@H]32)CC1=O`, the growth is 103% with HCT-15 colon; 91.8% in the experiment on HT29 colon; 86.2% in the experiment with SNB-75 CNS; 96.7% with SNB-19 CNS; 97.3% with PC-3 prostate; 114% in the experiment on SK-MEL-5 melanoma. Besides, the figures for the growth in the experiment on UACC-62 melanoma, in the experiment on LOX IMVI melanoma and in the experiment on SK-MEL-28 melanoma were 99.4%, 98.5% and 76.7%, respectively.

For `O=[N+]([O-])c1ccc(OP(=O)(CCl)N(CCCl)CCCl)cc1` (configuration not stated), the growth is 90.3% in the experiment on HCT-15 colon; 86.8% in the experiment with HT29 colon; 77.7% in the experiment on SNB-75 CNS; 111% in the experiment on SNB-19 CNS; 96.1% in the experiment on U251 CNS; 107% in the experiment on SK-MEL-5 melanoma. The growth with UACC-62 melanoma is 104%; in the experiment on LOX IMVI melanoma it was 98.4%; in the experiment with SK-MEL-28 melanoma, 106%.

As for `C[C@@H]1CCC2[C@@H](C)[C@H](OC(=O)CCC(=O)NCCNC(=O)Cc3cc(=O)oc4cc(N(C)C)ccc34)O[C@@H]3O[C@]4(C)CC[C@@H]1C23OO4` (some centres not stated), the growth with HCT-15 colon was 7.81% (active); in the experiment with HT29 colon, 26.4%; in the experiment on SNB-75 CNS it was 60.9%; in the experiment on SNB-19 CNS, 65%; in the experiment with U251 CNS, 34.4%; in the experiment with SK-MEL-5 melanoma it was 33.2%. The growth in the experiment on UACC-62 melanoma is 31.7%; with LOX IMVI melanoma, -7.91% (active); in the experiment with SK-MEL-28 melanoma, 57.5%.

Regarding `COC(=O)[C@@H](C)C[C@H](Cc1ccccc1)NC(=O)c1csc([C@@H](C[C@H](C(C)C)N(C)C(=O)[C@@H](NC(=O)CN(C)C)C2CC2)OC(C)=O)n1`, the growth is 14.6% with HCT-15 colon; -24.4% (active) in the experiment on HT29 colon; 37.4% in the experiment with SNB-75 CNS; 41% in the experiment with SNB-19 CNS; 12.7% in the experiment on U251 CNS; -47.6% (active) in the experiment with SK-MEL-5 melanoma. The figures for the growth in the experiment on UACC-62 melanoma, in the experiment on LOX IMVI melanoma and in the experiment with SK-MEL-28 melanoma were 63.8%, 8.77% (active) and 61.3%, respectively.

With `CCCCCCCCCCCCCCCCCCOc1ccccc1COP(=O)(O)OOCC[N+](C)(C)C`, the growth was 41.2% in the experiment with HCT-15 colon; -11.4% (active) in the experiment with HT29 colon; -4.01% (active) in the experiment on SNB-75 CNS; -13.9% (active) in the experiment on SNB-19 CNS; -58.8% (active) in the experiment with U251 CNS; -72.9% (active) in the experiment with SK-MEL-5 melanoma. Besides, the growth is -11.5% (active) in the experiment on UACC-62 melanoma, -88.1% (active) in the experiment with LOX IMVI melanoma and 21.4% in the experiment on SK-MEL-28 melanoma.

`CCCCCCCC[n+]1ccc2ccccc2c1`: the growth in the experiment on HCT-15 colon is 99.7%; with HT29 colon it was 42.4%; in the experiment on SNB-75 CNS, 69.4%; in the experiment on SNB-19 CNS it was 53.8%; in the experiment on PC-3 prostate, 35%; in the experiment with SK-MEL-5 melanoma it was -19.4% (active). The values for the growth in the experiment with UACC-62 melanoma, in the experiment on LOX IMVI melanoma and in the experiment on SK-MEL-28 melanoma were 25.5%, 63.6% and 61.2%, respectively.
